Reference: PubChem BioAssay (NCI)
About 83,000 compounds went through this panel and 20% of them were active in at least one assay; those are over-represented in the sample as a whole.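 Cell lines were cultured in 96-well plates, exposed to a single compound concentration, and assessed for percent growth 48 hours later.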 Active and inactive are the calls of the source. The calls were made as follows: active = growth percent below 10; inactive = the rest.

Key:
Assay in all cases: NCI-60 one-dose screen, 48 h (100 = growth as untreated, 0 = no growth, -100 = all killed)
Settings in all cases: 10 µM unless noted
T-47D breast = test system: T-47D breast
BT-549 breast = test system: BT-549 breast
MDA-MB-435 melanoma = test system: MDA-MB-435 melanoma
SW-620 colon = test system: SW-620 colon
MCF7 breast = test system: MCF7 breast
HCT-116 colon = test system: HCT-116 colon
HCC-2998 colon = test system: HCC-2998 colon
KM12 colon = test system: KM12 colon

Measured: growth

Oc1ccccc1-c1nnc(SCc2ccc(O)c3ncccc23)n1-c1ccccc1
inactive: BT-549 breast 25.2% | MDA-MB-435 melanoma 14.4% | SW-620 colon 14.9% | HCT-116 colon 12.6% | HCC-2998 colon 29% | KM12 colon 15.4%
active: T-47D breast 6.93% | MCF7 breast 3.11%

O=[N+]([O-])c1ccc(-c2nnc(SCc3ccc(O)c4ncccc34)o2)cc1
inactive: BT-549 breast 27.4% | MDA-MB-435 melanoma 19% | SW-620 colon 20.5% | HCT-116 colon 12.7% | HCC-2998 colon 28% | KM12 colon 13.8%
active: T-47D breast 9.66% | MCF7 breast 6.95%

O=C1/C(=C/c2ccc([N+](=O)[O-])cc2)SC(=Nc2ccccc2)N1Nc1ccccc1
inactive: T-47D breast 56.2% | BT-549 breast 95.6% | MDA-MB-435 melanoma 71.1% | SW-620 colon 43.2% | MCF7 breast 44.1% | HCT-116 colon 26.9% | HCC-2998 colon 85.3% | KM12 colon 77.5%

CC(C)=CCC[C@](C)(O)[C@H]1CC[C@]2(C)[C@@H]1CC[C@@H]1[C@@]3(C)CCC(NC(=O)c4ccccc4C(=O)O)C(C)(C)[C@@H]3CC[C@]12C (stereo not given in full)
inactive: T-47D breast 79.4% | BT-549 breast 113% | MDA-MB-435 melanoma 51.2% | SW-620 colon 91% | MCF7 breast 73% | HCT-116 colon 86.9% | HCC-2998 colon 96.5% | KM12 colon 87.9%

O=c1c2c(O)cccc2oc2c3c(cc(O)c12)O[C@H]1OC=C[C@@H]31
inactive: T-47D breast 57.4% | BT-549 breast 95.2% | MDA-MB-435 melanoma 83.3% | SW-620 colon 78.1% | HCT-116 colon 86.6% | HCC-2998 colon 63.8% | KM12 colon 82.4%
active: MCF7 breast 8.3%

O=C(NNc1nc2cc(F)cc(F)c2n2cccc12)c1ncccn1
inactive: BT-549 breast 20.6% | MDA-MB-435 melanoma 24.6% | SW-620 colon 21.6% | HCT-116 colon 20.1% | HCC-2998 colon 51.9% | KM12 colon 22.3%
active: T-47D breast 3.06% | MCF7 breast 9.91%

C#Cc1ccc(NC(=O)c2ccc(/C=C/C(=O)c3nccn3C)cc2)c(F)c1
inactive: T-47D breast 14.6% | BT-549 breast 40.2% | MDA-MB-435 melanoma 27.9% | SW-620 colon 18.9% | MCF7 breast 11% | HCT-116 colon 18% | HCC-2998 colon 82.6% | KM12 colon 23.5%

COc1cc2oc(-c3cccc(NC(=O)c4cc(NC(=O)[C@H](C)NC(=O)OC(C)(C)C)ccc4C)c3)cc(=O)c2c(OC)c1OC
inactive: T-47D breast 28.2% | BT-549 breast 84.9% | MDA-MB-435 melanoma 90% | SW-620 colon 92.9% | MCF7 breast 67% | HCT-116 colon 58% | HCC-2998 colon 78.6% | KM12 colon 71.1%

O=c1oc2ccc(-c3ccc(F)cc3F)cc2c(=O)n1-c1cccc(C(F)(F)F)c1
inactive: SW-620 colon 14.2% | HCC-2998 colon 16.4%
active: T-47D breast 6.01% | BT-549 breast 3.66% | MDA-MB-435 melanoma 6.94% | MCF7 breast 2.43% | HCT-116 colon 4.36% | KM12 colon 6.11%

Cc1ccc(-n2cc(/C=C/C(=O)c3ccc(S(C)(=O)=O)cc3)c(-c3ccc(S(C)(=O)=O)cc3)n2)cc1
inactive: T-47D breast 105% | BT-549 breast 91.5% | MDA-MB-435 melanoma 31.4% | SW-620 colon 64.9% | MCF7 breast 64.8% | HCT-116 colon 53.4% | HCC-2998 colon 107% | KM12 colon 59.5%

O=C(Nc1cc(Cl)cc(Cl)c1)Nc1nc2ccc([N+](=O)[O-])cc2s1
active: T-47D breast -13.4% | BT-549 breast -24% | MDA-MB-435 melanoma -6.04% | SW-620 colon 8.7% | MCF7 breast 2.98% | HCT-116 colon 0.0425% | HCC-2998 colon 3.91% | KM12 colon 3.63%

O=C(Cn1cc(CN2C(=O)c3ccc([N+](=O)[O-])cc3C2=O)nn1)Nc1ccccc1Br
inactive: T-47D breast 104% | BT-549 breast 115% | MDA-MB-435 melanoma 109% | SW-620 colon 97.4% | MCF7 breast 94.3% | HCT-116 colon 98.8% | HCC-2998 colon 101% | KM12 colon 102%

COc1ccc(CCN2C(=O)/C(=C/c3nc(CO)cs3)SC2=S)cc1
inactive: T-47D breast 76.4% | BT-549 breast 97.1% | MDA-MB-435 melanoma 96% | SW-620 colon 93.7% | MCF7 breast 16% | HCT-116 colon 59.9% | HCC-2998 colon 107% | KM12 colon 17.8%

COc1cc(/C=C2\SC(=O)NC2=O)ccc1OCC(=O)Nc1ccc(C(=O)/C=C/c2cc3ccccc3nc2Cl)cc1
active: HCT-116 colon -62%
inactive: T-47D breast 66.3% | BT-549 breast 72.9% | MDA-MB-435 melanoma 83.6% | SW-620 colon 96.6% | MCF7 breast 20.9% | HCC-2998 colon 103% | KM12 colon 91.6%

O=C(CCCCCCN1CC(=O)N2[C@@H](c3ccc(Cl)c(F)c3)c3[nH]c4ccccc4c3C[C@H]2C1=O)NO
inactive: T-47D breast 75.6% | BT-549 breast 108% | MDA-MB-435 melanoma 82.8% | SW-620 colon 74.7% | MCF7 breast 73.2% | HCT-116 colon 55.5% | HCC-2998 colon 99.2% | KM12 colon 87.1%

CCOC(=O)CC(=O)CSC1=NC2C(NN1)N(C)C(=O)N2C (stereo not given)
inactive: T-47D breast 31.8% | BT-549 breast 101% | MDA-MB-435 melanoma 94.6% | SW-620 colon 75.8% | MCF7 breast 10.9% | HCC-2998 colon 105% | KM12 colon 101%
active: HCT-116 colon 9.01%

COc1ccccc1/C=C/C=N/NC1=NC2C(S1)N(C)C(=O)N2c1ccccc1 (stereo not given)
inactive: T-47D breast 77.8% | BT-549 breast 10% | SW-620 colon 17.7% | MCF7 breast 13.4% | HCC-2998 colon 19.9%
active: MDA-MB-435 melanoma -20.6% | HCT-116 colon 3.81% | KM12 colon 7.34%

C=CCn1c(SCC(=O)Nc2ccc(OC)cc2)nnc1-c1ccc(Cl)cc1
inactive: T-47D breast 95.5% | BT-549 breast 106% | MDA-MB-435 melanoma 90.1% | SW-620 colon 99.1% | MCF7 breast 94.9% | HCT-116 colon 91.2% | HCC-2998 colon 99.6% | KM12 colon 92.4%

COc1ccc(-c2cc(-c3cccc4ccccc34)n3c(n2)nc2ccccc23)cc1
inactive: T-47D breast 24.2% | BT-549 breast 69.9% | MDA-MB-435 melanoma 53.4% | SW-620 colon 40.6% | MCF7 breast 19.6% | HCT-116 colon 37.9% | HCC-2998 colon 88.3% | KM12 colon 62.4%

CN(C)c1ccc(/C=N/Nc2nc(N/N=C/c3ccc(N(C)C)cc3)nc(N3CCOCC3)n2)cc1
inactive: T-47D breast 94.7% | BT-549 breast 106% | MDA-MB-435 melanoma 104% | SW-620 colon 83.8% | MCF7 breast 54.8% | HCT-116 colon 35.7% | HCC-2998 colon 103% | KM12 colon 104%

CCC(C)[C@H]1OC(=O)[C@H](C(C)C)N(C)C(=O)[C@@H](C(C)C)OC(=O)[C@H](C(C)C)N(C)C(=O)[C@@H](C(C)CC)OC(=O)[C@H](C(C)C)N(C)C1=O (stereo not given in full)
active: T-47D breast 3.65% | BT-549 breast 0.725% | MCF7 breast 8.27% | HCT-116 colon 8.58%
inactive: MDA-MB-435 melanoma 16.1% | SW-620 colon 17.3% | HCC-2998 colon 23.4% | KM12 colon 15.7%

IP(CCCSc1n(Cc2ccc3ccccc3c2)c(-c2ccccc2)c(-c2ccccc2)[n+]1Cc1ccc2ccccc2c1)(c1ccccc1)(c1ccccc1)c1ccccc1
inactive: BT-549 breast 20% | MDA-MB-435 melanoma 14.9% | SW-620 colon 45.7% | HCT-116 colon 14.1% | HCC-2998 colon 24.3%
active: T-47D breast 2.62% | MCF7 breast 9.71% | KM12 colon 4.9%

COc1ccc(-c2nnc(/N=C3/C(=O)Nc4ccc(Br)cc43)o2)cc1
inactive: T-47D breast 104% | BT-549 breast 103% | MDA-MB-435 melanoma 94.7% | SW-620 colon 100% | MCF7 breast 78.8% | HCT-116 colon 101% | HCC-2998 colon 115% | KM12 colon 89.7%

CN(c1ccc(F)cc1)S(=O)(=O)c1ccc(-c2cnc(C3CC3)o2)cc1
active: MDA-MB-435 melanoma -26.2%
inactive: T-47D breast 54.1% | BT-549 breast 46.2% | SW-620 colon 32.9% | MCF7 breast 23.7% | HCT-116 colon 18.7% | HCC-2998 colon 22.3% | KM12 colon 18.5%

COc1cnc2c(c1)C(=O)c1c-2n(CCCNCC2CC2)c(=O)c2cc(F)ccc12
active: T-47D breast -21.2% | BT-549 breast -0.964% | SW-620 colon -29.6% | MCF7 breast -8.09% | HCT-116 colon -79.7% | HCC-2998 colon -41% | KM12 colon -8.57%
inactive: MDA-MB-435 melanoma 10%

CC(=O)Nc1ccc(C)c(Nc2cc(-c3ccc(-n4cccn4)cc3)[nH]n2)c1
active: MDA-MB-435 melanoma -26.4%
inactive: T-47D breast 53% | BT-549 breast 30.4% | SW-620 colon 31.5% | MCF7 breast 23.4% | HCT-116 colon 19.3% | HCC-2998 colon 83.2% | KM12 colon 30.8%

CCOC(=O)c1ccc(N/C=C/C(=O)c2ccccc2)cc1
inactive: T-47D breast 84.6% | BT-549 breast 114% | MDA-MB-435 melanoma 92.7% | SW-620 colon 100% | MCF7 breast 88.2% | HCT-116 colon 96.5% | HCC-2998 colon 109% | KM12 colon 98.5%

O=c1c2ccccc2nc(COc2ccccc2)n1/N=C/C=C/c1ccccc1
inactive: T-47D breast 94.6% | BT-549 breast 135% | MDA-MB-435 melanoma 99.8% | SW-620 colon 91.5% | MCF7 breast 83.8% | HCT-116 colon 96.5% | HCC-2998 colon 101% | KM12 colon 111%

Cc1cc(=O)n2nc(-c3c[nH]c4ccccc34)sc2n1
inactive: T-47D breast 92.2% | BT-549 breast 108% | MDA-MB-435 melanoma 103% | SW-620 colon 94.4% | MCF7 breast 73.2% | HCT-116 colon 109% | HCC-2998 colon 107% | KM12 colon 101%

O=c1cc(-c2ccccc2)nc2sc(-c3c[nH]c4ccc(F)cc34)nn12
inactive: T-47D breast 27.2% | BT-549 breast 56.7% | MDA-MB-435 melanoma 63.7% | SW-620 colon 60.9% | MCF7 breast 57.9% | HCT-116 colon 57.2% | HCC-2998 colon 83.4% | KM12 colon 84.2%
